NS1 function inh = blocks influenza NS1 protein function | Potency, µM (highest dose often 46.1 µM) | AID 2326 | hit rate 0.4% among 270,000; calls by dose curve; note: actives are rising curves; nearly all actives have a fitted effect of over 50% in size
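Read-out: OD600 growth recovery of NS1-expressing budding yeast. Cells grown overnight at 30C in -URA glucose medium, washed, resuspended and diluted 1:100 in 2% galactose assay medium, pH 6.0. Same strain lacking NS1 served as positive control.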
Giardia FBPA inh = Giardia lamblia aldolase inhibition; hit rate 0.71% among 290,000; purified Giardia FBPA; AID 2451; Potency, µM (doses to about 59.6 µM), most hits filed as inhibitors; note: nearly all actives have a fitted effect of over 55% in size
Target sequence (A8B2U2 whole entry, looked up): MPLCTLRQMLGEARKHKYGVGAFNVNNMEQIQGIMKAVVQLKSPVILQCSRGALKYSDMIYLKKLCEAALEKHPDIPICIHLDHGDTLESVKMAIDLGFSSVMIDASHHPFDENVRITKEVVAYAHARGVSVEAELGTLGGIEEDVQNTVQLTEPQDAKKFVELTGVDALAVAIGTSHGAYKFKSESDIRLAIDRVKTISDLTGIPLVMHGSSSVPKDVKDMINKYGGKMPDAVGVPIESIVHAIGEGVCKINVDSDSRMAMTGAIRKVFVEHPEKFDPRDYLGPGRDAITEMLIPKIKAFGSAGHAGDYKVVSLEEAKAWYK
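Giardia FBPA (40 nM reagent) was preincubated 10 min at RT with compound (up to 57.5 uM final), then substrate plus GAPDH/TPI/NAD/arsenate coupling system with diaphorase/resazurin was added; resorufin fluorescence (525/598 nm) was read after 20 min.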
Shiga inhibitor = Shiga toxin inhibition. Vero cells, Shiga toxin protein synthesis inhibition reporter. inhibition, % at 38.7 µM. hit rate 9.2% among 290,000; in the data active = inhibition mostly above about 28%, no sharp cut-off; inactive = mostly below about 43%
Pf growth 48h = P. falciparum growth inhibition at 48 hours (one generation) | P. falciparum luciferase growth in erythrocytes, 48 h | Potency, µM (doses to about 28.7 µM), actives largely listed as inhibitors | hit rate 5.9% among 310,000 | AID 504832
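Luciferase-expressing P. falciparum in infected erythrocytes (2% hematocrit, 0.1% parasitemia final) in RPMI 1640/0.5% Albumax were exposed to compound for 48 hours at 37 C, 5% CO2; growth read as luminescence.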
CHX counter = counter-screen hit for Shiga toxin inhibitors, cycloheximide; cell reporter, cycloheximide protein synthesis inhibition counterscreen; max response, %; hit rate 12% among 300,000; in the data active = max response mostly above about 13%, no sharp cut-off; inactive = mostly below about 14%; note: read at 38.3 µM for the half of the compounds with a filed dose
Pf growth 96h = P. falciparum growth inhibition at 96 hour, primary screen for plastid delayed-death inhibitors. hit rate 6.9% among 320,000. P. falciparum luciferase reporter growth, 96 h. Potency, µM (series often up to 28.7 µM), usual class: inhibitors
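Plates of compound plus infected erythrocytes (2% hematocrit, 0.05% parasitemia final) incubate 96 hours, 37 C, 5% CO2. Detection reagent added; reduced luminescence from the parasites' luciferase reporter flags inhibition.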
Large screens that a line does not name were inactive. The list is not random: actives were taken first. Their share in the collection is about 21%. Unless noted, calls come from the whole dose curve; as a rule, active = well fitted curve in the direction sought with a large enough effect; inconclusive = small, poorly fitted or top-dose-only effect, or another doubt; inactive = no such curve, though single readings can be large; an effect the other way counts as inactive or inconclusive.

COc1ccc(Nc2nc(N)nc(CSc3nc(C)cc(C)n3)n2)cc1	Shiga inhibitor 49, CHX counter 18
Cc1ccccc1OCc1nnc(SCC(=O)Nc2ccc3nc(SCC(=O)NC(C)(C)C)sc3c2)n1C	Pf growth 48h inconclusive
CCOC(=O)c1c(-c2ccc(C)cc2)csc1NC(=O)C1CCCO1 (configuration not stated)	Pf growth 48h inconclusive, Pf growth 96h 9.3µM
CC(=O)Cc1nsc(Nc2ccc3c(c2)OCCO3)n1	NS1 function inh inconclusive, Shiga inhibitor 96, CHX counter 82, Pf growth 96h inconclusive
Cc1ccc(S(=O)(=O)N2CCC(C(=O)N3CCC3)CC2)cc1	Shiga inhibitor 67, CHX counter 45, Pf growth 96h inconclusive (no result: Giardia FBPA inh)
Cc1cc(NC(=O)c2ccc(COc3ccccc3Cl)o2)no1	none (no result: NS1 function inh)
Cc1cc(C)c(OCC(=O)OC(C)C(=O)N2CCc3ccccc32)c(C)c1 (configuration not stated)	Pf growth 96h inconclusive (no result: NS1 function inh, Giardia FBPA inh, Shiga inhibitor, CHX counter)
CC1(C(=O)OCC(=O)NNC(=O)COc2ccc(Cl)cc2)CC1(Cl)Cl (configuration not stated)	none (no result: NS1 function inh, Giardia FBPA inh, Shiga inhibitor, CHX counter)
C/C(CC(=O)Nc1ccc2c(c1)OCCO2)=N\NC(=O)Cc1ccccc1	none (no result: Giardia FBPA inh)
COc1cc(CN2CCC(n3nccc3NC(=O)c3ccc4c(c3)OCO4)CC2)ccc1O	Pf growth 48h inconclusive, Pf growth 96h inconclusive
COc1cc(S(C)=O)ccc1-c1nc2ncccc2[nH]1 (configuration not stated)	none (no result: NS1 function inh, Shiga inhibitor, CHX counter)
C#CCCCO/N=C1/[C@H]2O[C@@H]2[C@@H](O)[C@H]2[C@H]1CCn1c(=O)n(Cc3cc4c(cc3Cl)OCO4)c(=O)n12	none (no result: NS1 function inh, Shiga inhibitor, Pf growth 48h, CHX counter, Pf growth 96h)
O=C(NCCN1CCCC1)c1ccccc1Cl	none
CCC(C)N(C(=O)CSc1nnc(-c2cccs2)n1C1CC1)C1CCS(=O)(=O)C1 (configuration not stated)	none (no result: NS1 function inh, Giardia FBPA inh, Shiga inhibitor, CHX counter)
O=C(Nc1ccccc1C(=O)NCc1cccnc1)c1ccccc1Cl	Pf growth 96h inconclusive (no result: Giardia FBPA inh)
Cc1cc(NS(C)(=O)=O)c(=O)n(Cc2c(F)cccc2Cl)c1	Pf growth 96h inconclusive (no result: Shiga inhibitor)
CCOC(=O)CNC(=O)C1c2ccccc2Oc2ccccc21	Pf growth 96h inconclusive
CCN1CCN(S(=O)(=O)c2ccc(Cl)c(C(=O)N(C)Cc3ccco3)c2)CC1	none (no result: NS1 function inh, Giardia FBPA inh, Shiga inhibitor, CHX counter)
N#Cc1sc2nc3c(cc2c1N)CCCC3	CHX counter 23, Pf growth 96h 12µM
O=C(Nc1ccccc1C(=O)NCCc1ccccc1)c1cnccn1	CHX counter 19.4
COc1ccc(C(=O)NCCn2cc(SCC(=O)Nc3cc(C)on3)c3ccccc32)cc1OC	none
CCCn1c(SCC(=O)NNC(=O)c2ccc(C)cc2)nnc1C(C)C	none (no result: Giardia FBPA inh)
Nc1nc(Nc2ccccc2F)sc1C(=O)c1ccccc1	Shiga inhibitor 57.3, CHX counter 50.3
COc1ccccc1C(CNC(=O)c1cc(C)nc2ccccc12)N(C)C (configuration not stated)	none
COCCNC(=O)c1cccc(OC2CCN(Cc3ccc(C(=O)OC)cc3)CC2)c1	Pf growth 48h inconclusive, Pf growth 96h inconclusive
C=CCS(=O)(=O)N1CCCC(Cc2ccccc2C)(C(=O)OCC)C1 (configuration not stated)	Pf growth 48h inconclusive, Pf growth 96h inconclusive
CCC(C(=O)NC1CCCCC1)n1c(SCc2cccc(F)c2)nc2ccncc21 (configuration not stated)	none
CCOc1cc2c(cc1OCC)C(c1ccc(OC)cc1)N(c1ccccc1)C(=O)C2 (configuration not stated)	Pf growth 48h inconclusive
Cc1ccc(NC(=O)N2CCCC2)cc1Cl	Shiga inhibitor 84, CHX counter 38 (no result: NS1 function inh)
CSC1=NCCN1C(=O)C12CC3CC(CC(C3)C1)C2	Pf growth 48h 9.28µM, Pf growth 96h inconclusive (no result: NS1 function inh)
COC(=O)C/C=C\[C@@H](C)[C@@H](/C=N\O[C@@H](C)c1cn([C@H](CO)Cc2ccccc2)nn1)NS(=O)(=O)c1ccc(C)cc1	none (no result: NS1 function inh, Shiga inhibitor, Pf growth 48h, CHX counter, Pf growth 96h)
CCC1CCCCN1C(=O)CCc1nnc(C2CCCCC2)o1 (configuration not stated)	Shiga inhibitor 66, CHX counter 47, Pf growth 96h inconclusive
Cc1ccccc1N/C(SCc1ccc(Cl)cc1)=C(/C#N)C(=O)NCc1ccco1	Shiga inhibitor 112, Pf growth 48h inconclusive, CHX counter 41, Pf growth 96h inconclusive
CC(C)(C)OC(=O)[C@H]1[C@H](c2ccc([N+](=O)[O-])cc2)C2(C(=O)c3ccccc3C2=O)C2c3ccccc3C=NN21 (some centres not stated)	Pf growth 48h 13µM, CHX counter 12, Pf growth 96h 1.9µM
c1ccc(Cn2nc(-c3ccccc3)nc2-c2ccccc2)cc1	Shiga inhibitor 52, CHX counter 54
O=C(Nc1ccc(F)cc1)N(CCCN1CCOCC1)Cc1cc2cc3c(cc2[nH]c1=O)OCO3	Pf growth 48h 13µM
Cc1nc(NCCOc2ccccc2)sc1C(=O)Nc1ccccc1	Shiga inhibitor 91.9, CHX counter 58.9
CCOC(=O)CNC(=O)N1CCCC(C(=O)c2ccc3c(c2)OCO3)C1 (configuration not stated)	Pf growth 96h 12µM
c1ccc(NC(c2ccccc2)c2ccncc2)cc1 (configuration not stated)	Giardia FBPA inh inconclusive, Pf growth 48h 9.3µM
O=C(CN(C1CCCCC1)S(=O)(=O)c1ccccc1)NCc1ccco1	Pf growth 96h 4.7µM
CCN(C(=O)c1cc2cccc(OC)c2oc1=O)C1CCCCC1	Pf growth 48h inconclusive, Pf growth 96h 1.5µM
CC(C)(C)OC(=O)N1C2C=CC1C1=COCCN1C2=O (configuration not stated)	none (no result: NS1 function inh, Pf growth 48h, Pf growth 96h)
CCCc1ccc2oc(C(=O)N(Cc3ccncc3)CC3CCCO3)c(C)c2c1 (configuration not stated)	Pf growth 48h 9.28µM, CHX counter 12.3 (no result: Giardia FBPA inh)
Nc1cc(Oc2ccc(F)cc2F)cc([N+](=O)[O-])c1	none (no result: NS1 function inh)
CC(=O)OCC1OC(C#Cc2ccc(Br)cc2)C=CC1OC(C)=O (configuration not stated)	none (no result: NS1 function inh, Shiga inhibitor, Pf growth 48h, CHX counter, Pf growth 96h)
COC(=O)c1nc(-c2ccc3c(n2)C(=O)C(N)=C(OC)C3=O)c(N)c(-c2ccc(OC)c(OC)c2O)c1C	NS1 function inh inconclusive, Giardia FBPA inh 10µM, Pf growth 48h 0.093µM, Pf growth 96h inconclusive
CC1(c2nnc(-c3cccc(Cl)c3)o2)CC(c2ccc(OC(F)(F)F)cc2)=NO1 (configuration not stated)	none
CC(=O)NC(NC(=S)Nc1ccc(N=Nc2ccccc2C)cc1C)C(Cl)(Cl)Cl (configuration not stated)	Shiga inhibitor 114, Pf growth 48h inconclusive, CHX counter 29
Cc1cc(C(=O)Nc2ccc(Cl)cc2)c(C)n1Cc1cccs1	Shiga inhibitor 95, CHX counter 67

High-throughput results: PubChem BioAssay, National Center for Advancing Translational Sciences (NCATS)
